Reference: PubChem BioAssay (NCATS)
Several values for one entry are separate records, joined by “and”; a condition that tells them apart may be missing. Equal values may be shown once. Records with an inconclusive call do not appear. Activity calls are given as the source filed them. The call rests on the fitted dose curve; in most records, active means well fitted curve in the direction sought with a large enough effect; inconclusive means small, poorly fitted or top-dose-only effect, or another doubt; inactive means no such curve, though single readings can be large; an effect the other way counts as inactive or inconclusive.

Legend:
KB-3-1 = assay: Cytotoxic Profiling of Annotated Libraries Using Quantitative High-Throughput Screening (AID 1296008); settings: Five cell lines viability, CellTiter-Glo ATP luminescence, 48-72 h; max response: stronger effect = lower value; further: nearly all actives have a fitted effect of over 60% in size
Procedure, shortened: (§1)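 Cells exposed to compounds for 48 or 72 hr at 37 degrees Celsius. Viability read as ATP-coupled luminescence with CellTiter-Glo after 10 min at room temperature.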

NIH3T3 [1] = assay: as above; settings: Five cell lines viability, CellTiter-Glo ATP luminescence, 48-72 h; max response: stronger effect = lower value
Procedure, shortened: as §1

HACAT = assay: qHTS assay to identify novel small-molecules to repurpose for Merkel cell carcinoma treatment (AID 1296009); settings: MCC and control cell lines, CellTiter-Glo viability, 72 h; at 44.8 µM (top of the series) unless noted; further: nearly all actives have a fitted effect of over 60% in size
Procedure, shortened: (§2)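 Cells were incubated with compound for 72 hr at 37 degree celsius before CellTiter-Glo addition. Luminescence was normalized with no-cell wells as full cytotoxicity and DMSO as baseline.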

HEK293T [2] = assay: as above; settings: MCC and control cell lines, CellTiter-Glo viability, 72 h; series mostly up to 44.8 µM
Procedure, shortened: as §2

C33A = assay: Primary qHTS to identify gynecologic anti-cancer compounds using libraries of approved drugs and bioactive compounds (AID 1345084); settings: Gynecologic cancer cell panel viability, ATPlite luminescence, 48 h; series mostly up to 57.5 µM; further: nearly all actives have a fitted effect of over 55% in size
Procedure, shortened: (§3)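 Cells, 1,000 per well, plated 16 h, then exposed 48 h at 37 C to compounds. Viability by ATPlite luminescence after 15 min at room temperature.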

CASKI = assay: as above; settings: Gynecologic cancer cell panel viability, ATPlite luminescence, 48 h; series mostly up to 57.5 µM
Procedure, shortened: as §3

Es-2 = assay: as above; settings: Gynecologic cancer cell panel viability, ATPlite luminescence, 48 h; series mostly up to 57.5 µM
Procedure, shortened: as §3

HeLa = assay: as above; settings: Gynecologic cancer cell panel viability, ATPlite luminescence, 48 h; series mostly up to 57.5 µM
Procedure, shortened: as §3

Hek293T [3] = assay: as above; settings: Gynecologic cancer cell panel viability, ATPlite luminescence, 48 h, control line for the selectivity index; series mostly up to 57.5 µM
Procedure, shortened: as §3

JEG-3 = assay: as above; settings: Gynecologic cancer cell panel viability, ATPlite luminescence, 48 h; series mostly up to 57.5 µM
Procedure, shortened: as §3

OV90 = assay: as above; settings: Gynecologic cancer cell panel viability, ATPlite luminescence, 48 h; series mostly up to 57.5 µM
Procedure, shortened: as §3

PA-1 = assay: as above; settings: Gynecologic cancer cell panel viability, ATPlite luminescence, 48 h; series mostly up to 57.5 µM
Procedure, shortened: as §3

CAOV3 = assay: as above; settings: Gynecologic cancer cell panel viability, ATPlite luminescence, 48 h; series mostly up to 57.5 µM
Procedure, shortened: as §3

NIH3T3 [4] = assay: qHTS assay to identify novel small-molecules to repurpose for Merkel cell carcinoma treatment (AID 1296009); settings: MCC and control cell lines, CellTiter-Glo viability, 72 h; at 44.8 µM (top of the series) unless noted; further: nearly all actives have a fitted effect of over 60% in size
Procedure, shortened: as §2

MCC-13 = assay: as above; settings: MCC and control cell lines, CellTiter-Glo viability, 72 h; series mostly up to 46 µM
Procedure, shortened: as §2

MCC-26 = assay: as above; settings: MCC and control cell lines, CellTiter-Glo viability, 72 h; series mostly up to 46 µM
Procedure, shortened: as §2

MKL-1 = assay: as above; settings: MCC and control cell lines, CellTiter-Glo viability, 72 h; series mostly up to 46 µM
Procedure, shortened: as §2

MKL-2 = assay: as above; settings: MCC and control cell lines, CellTiter-Glo viability, 72 h; series mostly up to 46 µM
Procedure, shortened: as §2

UISO = assay: as above; settings: MCC and control cell lines, CellTiter-Glo viability, 72 h; series mostly up to 46 µM
Procedure, shortened: as §2

WaGa = assay: as above; settings: MCC and control cell lines, CellTiter-Glo viability, 72 h; series mostly up to 46 µM
Procedure, shortened: as §2
On the % scale 0 is the no-effect control and ±100 the full control effect.

CC(=O)O[C@@H]1[C@H](O[C@@H]2OC[C@](O)(CO)[C@H]2O)[C@@H](O[C@@H]2O[C@@H](C)[C@H](O)[C@@H](O)[C@H]2O)[C@H](OC(=O)[C@]23CCC(C)(C)C[C@H]2C2=CCC4[C@@]5(C)C[C@H](O)[C@H](O[C@@H]6O[C@H](C(=O)O)[C@@H](O)[C@H](O)[C@H]6O)[C@@](C)(C(=O)O)C5CC[C@@]4(C)[C@]2(C)CC3)O[C@@H]1C (some centres undefined)
inactive: outcome (KB-3-1) | max response (NIH3T3 [1]) 2.52% | outcome (HACAT) inactive [at 9.27 µM] | outcome (HEK293T [2]) inactive [at 9.27 µM] | activity change, negative = cytotoxicity (C33A) -3.02% [at 11.6 µM] | activity change, negative = cytotoxicity (CASKI) 0.959% [at 11.6 µM] | activity change, negative = cytotoxicity (Es-2) 1.8% [at 11.6 µM] | activity change, negative = cytotoxicity (HeLa) 0.991% [at 11.6 µM] | activity change, negative = cytotoxicity (Hek293T [3]) 9.21% [at 11.6 µM] | activity change, negative = cytotoxicity (JEG-3) 0.39% [at 11.6 µM] | activity change, negative = cytotoxicity (OV90) 0.243% [at 11.6 µM] | activity change, negative = cytotoxicity (PA-1) -6.11% [at 11.6 µM]

CC1CC(O)CC(C)(C)C1(O)CCO (centres undefined)
inactive: outcome (KB-3-1) | max response (NIH3T3 [1]) 0.3% | outcome (HACAT) inactive [at 92 µM] | Potency (HEK293T [2]) | Potency (C33A) | Potency (CASKI) | Potency (Es-2) | Potency (HeLa) | Potency (Hek293T [3]) | Potency (JEG-3) | Potency (OV90) | Potency (PA-1)

OC[C@H]1O[C@@H](OCCc2ccc(O)cc2)[C@H](O)[C@@H](O)[C@@H]1O
inactive: max response (KB-3-1) 7.2% and 9.78% | max response (NIH3T3 [1]) -4.78% | outcome (HACAT) | Potency (C33A) | Potency (CAOV3) | Potency (CASKI) | Potency (Es-2) | Potency (HeLa) | Potency (Hek293T [3]) | Potency (JEG-3) | Potency (OV90) | Potency (PA-1)

Cc1cc(O)cc(Oc2cc(C)c(C(=O)O)c(O)c2)c1
inactive: outcome (KB-3-1) | max response (NIH3T3 [1]) 4.83% | outcome (HACAT) | Potency (HEK293T [2]) | Potency (C33A) | Potency (CASKI) | Potency (Es-2) | Potency (HeLa) | Potency (Hek293T [3]) | Potency (JEG-3) | Potency (OV90) | Potency (PA-1)

CC1(C)CC2C3=CCC4C5(C)CCC(OC6OC(C(=O)O)C(O)C(O)C6OC6OC(CO)C(O)C(O)C6OC6OC(CO)C(O)C(O)C6O)C(C)(CO)C5CCC4(C)C3(C)CCC2(C)C(OC2OCC(O)C(OC3OC(CO)C(O)C(O)C3O)C2O)C1O (centres undefined)
inactive: max response (KB-3-1) 5.61% | max response (NIH3T3 [1]) -17.3% | outcome (HACAT) inactive [at 9.27 µM] | outcome (HEK293T [2]) inactive [at 9.27 µM] | activity change, negative = cytotoxicity (C33A) 8.44% [at 6.55 µM] | activity change, negative = cytotoxicity (CASKI) 6.12% [at 6.55 µM] | activity change, negative = cytotoxicity (Es-2) 1.46% [at 6.55 µM] | activity change, negative = cytotoxicity (HeLa) -0.393% [at 6.55 µM] | activity change, negative = cytotoxicity (Hek293T [3]) 8.01% [at 6.55 µM] | activity change, negative = cytotoxicity (JEG-3) 6.32% [at 6.55 µM] | activity change, negative = cytotoxicity (OV90) -9.75% [at 6.55 µM] | activity change, negative = cytotoxicity (PA-1) 5.88% [at 6.55 µM]

CC(=O)O[C@@H]1[C@@H](OC(=O)/C=C/c2ccccc2)[C@H](C)O[C@@H](O[C@H]2[C@@H]3C=CO[C@@H](O[C@@H]4O[C@H](CO)[C@@H](O)[C@H](O)[C@H]4O)[C@@H]3[C@@]3(CO)O[C@@H]23)[C@@H]1OC(C)=O
inactive: max response (KB-3-1) 5.32% | outcome (NIH3T3 [1]) | Potency (HEK293T [2]) | outcome (NIH3T3 [4]) inactive [at 17.4 µM] | Potency (C33A) | Potency (CAOV3) | Potency (CASKI) | Potency (Es-2) | Potency (HeLa) | Potency (Hek293T [3]) | Potency (JEG-3) | Potency (OV90) | Potency (PA-1)

OC[C@H]1O[C@@H](Oc2ccc(O)c3cccc(O)c23)[C@H](O)[C@@H](O)[C@@H]1O
inactive: max response (KB-3-1) 3.57% | outcome (NIH3T3 [1]) | Potency (HEK293T [2]) | outcome (NIH3T3 [4]) | Potency (C33A) | Potency (CAOV3) | Potency (CASKI) | Potency (Es-2) | Potency (HeLa) | Potency (Hek293T [3]) | Potency (JEG-3) | Potency (OV90) | Potency (PA-1)

CC(C)C1=CC2=CCC3[C@](C)(CCC[C@@]3(C)C(=O)O)C2CC1=O (some centres undefined)
inactive: max response (KB-3-1) 8.65% | outcome (NIH3T3 [1]) | Potency (HEK293T [2]) | outcome (NIH3T3 [4]) | Potency (C33A) | Potency (CAOV3) | Potency (CASKI) | Potency (Es-2) | Potency (HeLa) | Potency (Hek293T [3]) | Potency (JEG-3) | Potency (OV90) | Potency (PA-1)

C[C@H]1[C@H](C)CC[C@]2(C(=O)O)CC[C@]3(C(=O)O)C(=CCC4[C@@]5(C)CC[C@H](O[C@@H]6O[C@H](C)[C@@H](O)[C@H](O)[C@H]6O)C(C)(C)C5CC[C@]43C)[C@H]12 (some centres undefined)
inactive: max response (KB-3-1) 1.93% | outcome (NIH3T3 [1]) | Potency (HEK293T [2]) | outcome (NIH3T3 [4]) inactive [at 17.4 µM] | Potency (C33A) | Potency (CAOV3) | Potency (CASKI) | Potency (Es-2) | Potency (HeLa) | Potency (Hek293T [3]) | Potency (JEG-3) | Potency (OV90) | Potency (PA-1)

CC1(C)CCCC2(C)C(CO)C3CCC2C31 (centres undefined)
inactive: outcome (KB-3-1) | outcome (NIH3T3 [1]) | Potency (HEK293T [2]) | outcome (NIH3T3 [4]) | Potency (C33A) | Potency (CAOV3) | Potency (CASKI) | Potency (Es-2) | Potency (HeLa) | Potency (Hek293T [3]) | Potency (JEG-3) | Potency (OV90) | Potency (PA-1)

CC(=O)OC(C)OC(=O)C(C)c1ccc(-c2ccccc2)c(F)c1 (centres undefined)
inactive: max response (KB-3-1) 1.74% and -23.2% | outcome (NIH3T3 [1]) | outcome (HACAT) | outcome (MCC-13) | outcome (MCC-26) | outcome (MKL-1) | outcome (MKL-2) | outcome (NIH3T3 [4]) | outcome (UISO) | outcome (WaGa) | Potency (C33A) | Potency (CAOV3) | Potency (CASKI) | Potency (Es-2) | Potency (HeLa) | Potency (Hek293T [3]) | Potency (JEG-3) | Potency (OV90) | Potency (PA-1)
